{
  "source": "paper PMC5540273",
  "about": "(PLoS ONE, 2017);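 further: kd values determined as follow-up on hits from a single-replicate KINOMEscan panel screen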",
  "data": [
    {"tested_on": "TNIK", "units": {"Kd": "nM"}, "values": [
      {"smiles": "Fc1ccc(Nc2nccc(-c3c(-c4ccc(Cl)cc4)nn4ncccc34)n2)cc1F", "note": "[GW829058]", "Kd": "> 10000"},
      {"smiles": "Nc1nc(-c2cccnc2)c(-c2ccnc3ccccc23)s1", "note": "[GW684083]", "Kd": "> 10000"},
      {"smiles": "CCC(CC)(CC)n1cnc2c(N)ncnc21", "note": "[SKF-97620]", "Kd": "> 10000"},
      {"smiles": "Clc1ccc(-c2cc(-c3c[nH]nc3-c3ccccn3)ccn2)cc1", "note": "[GW681251]", "Kd": 390}
    ]},
    {"tested_on": "TYK2(JH2domain-pseudokinase)", "units": {"Kd": "nM"}, "values": [
      {"smiles": "COc1ccc(-c2oc3ncnc(N)c3c2-c2ccc(OC)cc2)cc1", "note": "[SB-589132]", "Kd": 1600},
      {"smiles": "CC(=O)Nc1n[nH]c2ncc(-c3ccccc3)cc12", "note": "[SB-548492]", "Kd": 580},
      {"smiles": "CN1c2ccc(-c3ccc(C(=O)NCCO)cc3)cc2-c2[nH]ncc2S1(=O)=O", "Kd": 130}
    ]}
  ]
}
